Measured values published in PubChem BioAssay (NCATS).

target: DNA dC->dU-editing enzyme APOBEC-3G (Homo sapiens) (UniProt Q9HC16); assay: qHTS for inhibitors of Vif-A3G interactions: Validation (AID 588379); conditions: Vif-A3G protein interaction assay; series mostly up to 46.1 µM; activity change, negative = inhibition: at the top concentration; further: 0% is about no effect
Description: The recent discovery and characterization of host restriction factors, which provide a potent defense to invading retroviruses, has provided new targets for antiviral drug development. APOBEC3G (A3G) and APOBEC3F (A3F) are potent cytidine deaminases that block HIV-1 replication; HIV-1 expresses the Vif protein, which counteracts A3G and A3F by binding to them and inducing their proteasomal degradation.
The Vif-A3G and Vif-A3F interactions provide two potential targets for development of small molecules which can interfere with the ability of Vif to degrade A3G or A3F. […] To identify inhibitors that can interfere with Vif mediated degradation of A3G and A3F, we have developed Hela cell lines that stably express A3G or A3F tagged with eYFP at the C-terminal end (A3G-eYFP or A3F-eYFP, respectively) and Vif. In the absence of an inhibitor, Vif induces degradation of A3G-eYFP and A3F-eYFP, and the cells are not fluorescent. In the presence of an inhibitor, it is expected that Vif will be unable to degrade A3G-eYFP and/or A3F-eYFP, resulting in an increase in yellow fluorescence. In this assays Vif A3G was screened against the Molecular Library Small Molecile Repository (MLSMR).
NIH Chemical Genomics Center [NCGC]
NIH Molecular Libraries Probe Centers Network [MLPCN]
Assay Submitter (PI): Vinay Pathak, National Cancer Institute
5 uL of 700 cells/well of A3G-YFP cells are dispensed into black, clear bottom plates. The plates are incubated overnight at 37 deg C. 23 nL of compounds are added by pintool. The plates are incubated overnight at 37 deg C and then read on the TTP Acumen (Ex 488/ Em 500-530).

Sequence of DNA dC->dU-editing enzyme APOBEC-3G (Homo sapiens) (Q9HC16 whole entry, looked up): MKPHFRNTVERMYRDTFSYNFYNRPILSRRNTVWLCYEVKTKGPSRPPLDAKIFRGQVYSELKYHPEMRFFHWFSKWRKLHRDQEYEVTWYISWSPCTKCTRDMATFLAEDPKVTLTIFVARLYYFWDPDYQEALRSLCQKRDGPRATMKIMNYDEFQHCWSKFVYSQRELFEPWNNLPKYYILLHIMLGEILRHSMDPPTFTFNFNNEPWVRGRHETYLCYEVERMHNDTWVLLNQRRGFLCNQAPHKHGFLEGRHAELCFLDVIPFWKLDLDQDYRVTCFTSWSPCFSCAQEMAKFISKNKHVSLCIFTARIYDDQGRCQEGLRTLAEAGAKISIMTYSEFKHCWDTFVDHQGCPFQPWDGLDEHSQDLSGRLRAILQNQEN

Activity change, negative = inhibition, inactive:
CC[C@]12CCCN3CCc4c(n(c5ccccc45)C(=O)C1)[C@H]32 -3.61%, CC(=O)OC1CCC2(C)C(=CCC3C2CCC2(C)C3C[C@@H]3O[C@]32C(C)=O)C1 (stereo not given in full) -0.0916%, O=C1CC(c2ccccc2O)Oc2ccc(O)cc21 (stereo not given) -8%, Clc1ccc2nc(-c3ccccc3)[nH]c2c1 -5.42%, C=C1C(=O)OC2C[C@@]3(C)CCCC(=C)[C@@H]3CC12 (stereo not given in full) -1.24%, O=c1cc(-c2ccc(O)cc2)oc2cccc(O)c12 -2.28%, CC1CC2(C)Oc3ccccc3C3OCC1(COC(=O)Nc1ccccc1)C(C)C32 (stereo not given) 4.18%, Cc1ccc(CC(Cc2nc3ccccc3[nH]2)c2nc3ccccc3[nH]2)cc1 (stereo not given) -2.19%, Cc1ccc(C(=O)[C@@H]2[C@H]3C4COC(O4)C(=O)[C@@H]3[C@H]3C=Cc4ccccc4N32)cc1 (stereo not given in full) -6.54%, CC1C(=O)OC2CC34C5CC(C(C)(C)C)C36C(OC(=O)C6O)OC4(C(=O)O5)C21O (stereo not given) -4.18%, C[C@H](CCC(=O)O)[C@H]1CC[C@@H]2[C@H]3CC[C@H]4C[C@H](O)CC[C@]4(C)[C@@H]3CC[C@@]21C -3.95%, C[C@H]1[C@H](C)CC[C@]2(C(=O)O)CC[C@]3(C)C(=CCC4[C@@]5(C)CC[C@H](O)C(C)(C)[C@@H]5CC[C@]43C)[C@H]12 (stereo not given in full) 1.93%, COc1ccc(-c2oc3cc(OC)ccc3c(=O)c2O)cc1 -0.55%, COc1ccc2c(c1OC)C(Cc1ccccc1)N1CCc3cc4c(cc3C1=C2)OCO4 (stereo not given) -3.35%, CC1(C)CC[C@]2(C(=O)O)CC[C@]3(C)C(=CCC4[C@@]5(C)CC[C@H](O)C(C)(C)C5[C@H](O)C[C@]43C)C2C1 (stereo not given in full) 1.45%, COc1ccc(/C=C/C(=O)c2cccs2)cc1OC -6.71%, COc1ccc(-c2oc3ccccc3c(=O)c2O)cc1 3.27%, COc1cccc2oc(-c3ccccc3)cc(=O)c12 -5.55%, COC(=O)CCC(C)C1CCC2C3C(C[C@H](O)C12C)C1(C)CC[C@@H](O)CC1C[C@H]3O (stereo not given in full) -5.13%, OC[C@H]1O[C@@H](OC[C@H]2O[C@@H](O)[C@H](O)[C@@H](O)[C@@H]2O)[C@H](O)[C@@H](O)[C@@H]1O -4.85%, CC(C)=CCC/C(C)=C/COc1c2occc2cc2ccc(=O)oc12 1.81%, COc1ccc2c(=O)c(-c3ccccc3)coc2c1 -2.51%, CC(=O)Nc1ccc(-c2nc3ccc(Cl)cc3[nH]2)cc1 -3.26%, C[C@@H]1O[C@@H](OC[C@H]2O[C@@H](Oc3c(-c4cccc(O)c4O)oc4cc(O)cc(O)c4c3=O)[C@H](O)[C@@H](O)[C@@H]2O)[C@H](O)[C@H](O)[C@H]1O -2.7%, COc1cc2c(Cc3c4c5c(cc(OC)c(OC)c5c5c(OC)c(OC)ccc35)CCN4C)c3c4c(cc(OC)c(OC)c4c2cc1OC)CCN3C -0.254%, COc1cc2c(C(=O)c3ccccc3)c3c4c(cc(OC)c(OC)c4c2cc1OC)CCN3C -1.72%, CC(=O)OCC1OC(Oc2cc(OC(C)=O)c3c(=O)cc(-c4ccc(OC(C)=O)c(OC(C)=O)c4)oc3c2)C(OC(C)=O)C(OC(C)=O)C1OC(C)=O (stereo not given) -5.24%, CC(C)c1ccc2c(c1)CC[C@@H]1[C@@](C)(CN)CCC[C@]21C -1.29%, CCOc1ccc(/C=C/C(=O)c2cccs2)cc1 -2.6%, CC(=O)OC1CCC2(C)C3CCC4(C)C(CC5CCCCC54C(C)=O)C3CC(=O)[C@@]2(O)C1 (stereo not given in full) -6.47%, COc1ccc2c(c1OC)C(Cc1ccccc1)N1CCc3cc4c(cc3C1C2)OCO4 (stereo not given) -5.73%, C[C@H]1[C@H]2CC[C@H]3C4CC=C5C[C@@H](N(C)C)CC[C@]5(C)C4CC[C@]23CN1C (stereo not given in full) 1.01%, COc1cc([C@@H]2c3cc4c(cc3C(OC3OC5COC(C)OC5C(O)C3O)C3COC(=O)[C@@H]32)OCO4)cc(OC)c1O (stereo not given in full) -17%, Cc1csc(-c2nc3ccccc3n2C)n1 2.94%, COc1cc(OC)c2c(c1)OC(c1ccccc1)CC2=O (stereo not given) -4.7%, CC(=O)Oc1ccc(/C=C/C(=O)CC2OC(Oc3cc(OC(C)=O)c4c(c3)O[C@@H](c3ccc(OC(C)=O)cc3)CC4=O)C(OC(C)=O)C(OC(C)=O)C2OC(C)=O)cc1 (stereo not given in full) -0.665%, COc1cc2c(C)c3c4c(cc(OC)c(OC)c4c2cc1OC)CCN3C 0.354%, COc1cc(/C=C/C(=O)c2cccs2)cc(OC)c1OC -2.65%, CC(=O)[C@@H]1[C@H]2[C@H](C(=O)[C@H]3OC[C@@H]2O3)[C@H]2C=Cc3ccccc3N21 -1.53%, Cc1ccc2oc(-c3ccccc3)cc(=O)c2c1 -0.431%
